What all share (test): DAPPL (digital affinity profiling via proximity ligation, sequencing); 10 mM Tris-HCl pH 7.5, 50 mM NaCl, 1 mM DTT, 4% glycerol, room temperature, 30 min; GST-TFs on glutathione beads, 16-mer random dsDNA library, 0.1% formaldehyde crosslink after washing; high values mean tight binding
Experiment [1] addresses T1, FEV (Homo sapiens, UniProt Q99581 1-238).
T1 sequence: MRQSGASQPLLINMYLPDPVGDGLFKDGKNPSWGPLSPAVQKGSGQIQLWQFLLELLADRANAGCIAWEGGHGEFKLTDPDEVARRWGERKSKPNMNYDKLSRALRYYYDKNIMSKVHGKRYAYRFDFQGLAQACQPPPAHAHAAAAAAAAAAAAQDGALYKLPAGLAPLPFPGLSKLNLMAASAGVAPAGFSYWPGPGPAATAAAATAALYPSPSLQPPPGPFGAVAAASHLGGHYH
The following applies: protein: recombinant; tags: N-terminal GST; dsDNA, one strand shown. The essentials: (§1)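 Binding signal is defined as a hexamer's read frequency for one factor over its frequency for the tag-only sample. To obtain reads, GST-fused human transcription factors were expressed in yeast, captured on glutathione beads, barcoded with DNA and pooled with that sample. Pools met 200 nmole of a 16-mer random double-stranded DNA library in Tris/NaCl/DTT/glycerol buffer for 30 min at room temperature before washing, 0.1% formaldehyde crosslinking, proximity ligation (BsaI/T4 ligase, 1 h, 37 °C), PCR and Illumina NextSeq500 sequencing.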

Experiment [2] concerns the target ETV5 (Homo sapiens, UniProt P41161 1-510). The following applies: protein: recombinant; tags: N-terminal GST; dsDNA, one strand shown. The essentials:
as §1

Experiment [3] has as its target HSF1 (Homo sapiens, UniProt Q00613 1-529). The following applies: protein: recombinant; tags: N-terminal GST; chain copies: 3; dsDNA, one strand shown. The gist of the method:
as §1

Experiment [4] concerns the target T2, SPIC (Homo sapiens, UniProt Q8N5J4 1-248).
T2 sequence: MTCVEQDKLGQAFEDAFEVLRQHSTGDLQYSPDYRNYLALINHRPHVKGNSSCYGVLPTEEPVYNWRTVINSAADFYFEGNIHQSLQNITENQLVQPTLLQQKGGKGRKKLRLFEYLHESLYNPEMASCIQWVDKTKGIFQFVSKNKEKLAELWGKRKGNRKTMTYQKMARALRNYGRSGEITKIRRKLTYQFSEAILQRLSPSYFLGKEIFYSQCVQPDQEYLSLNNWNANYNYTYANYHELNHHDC
The following applies: protein: recombinant; tags: N-terminal GST; dsDNA, one strand shown. The gist of the method:
as §1

The target of experiment [5] is ELF4 (Homo sapiens, UniProt Q99607 1-663). The note with it: protein: recombinant; tags: N-terminal GST; dsDNA, one strand shown. The essentials:
as §1

Experiment [6] deals with T3, ELK4 (Homo sapiens, UniProt P28324-2 1-405).
T3 sequence: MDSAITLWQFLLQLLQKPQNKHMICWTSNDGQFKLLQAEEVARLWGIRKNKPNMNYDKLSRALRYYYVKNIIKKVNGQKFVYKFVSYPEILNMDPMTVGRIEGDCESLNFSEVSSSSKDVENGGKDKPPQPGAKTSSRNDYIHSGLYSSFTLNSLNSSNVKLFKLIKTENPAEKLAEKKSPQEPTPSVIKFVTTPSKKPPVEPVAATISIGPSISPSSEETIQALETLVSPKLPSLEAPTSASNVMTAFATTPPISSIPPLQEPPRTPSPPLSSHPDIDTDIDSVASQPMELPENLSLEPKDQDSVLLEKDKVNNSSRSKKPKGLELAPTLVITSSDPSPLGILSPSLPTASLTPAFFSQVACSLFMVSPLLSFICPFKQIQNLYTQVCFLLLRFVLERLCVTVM
The note with it: protein: recombinant; tags: N-terminal GST; dsDNA, one strand shown. The essentials: as §1

Experiment [7] concerns the target T4, ETV2 (Homo sapiens, UniProt O00321 1-342).
T4 sequence: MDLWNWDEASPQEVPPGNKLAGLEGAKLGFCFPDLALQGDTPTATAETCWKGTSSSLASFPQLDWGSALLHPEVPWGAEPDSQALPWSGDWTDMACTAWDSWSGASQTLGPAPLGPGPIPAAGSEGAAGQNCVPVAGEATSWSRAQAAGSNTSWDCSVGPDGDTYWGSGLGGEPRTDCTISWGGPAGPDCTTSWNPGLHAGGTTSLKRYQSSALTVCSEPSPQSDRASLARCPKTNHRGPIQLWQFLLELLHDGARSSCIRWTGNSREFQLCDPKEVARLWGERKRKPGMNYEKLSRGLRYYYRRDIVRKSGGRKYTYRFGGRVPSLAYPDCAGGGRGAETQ
The note with it: protein: recombinant; tags: N-terminal GST; dsDNA, one strand shown. The gist of the method:
as §1

The target in experiment [8] is T5, ELF3 (Homo sapiens, UniProt P78545 1-371).
T5 sequence: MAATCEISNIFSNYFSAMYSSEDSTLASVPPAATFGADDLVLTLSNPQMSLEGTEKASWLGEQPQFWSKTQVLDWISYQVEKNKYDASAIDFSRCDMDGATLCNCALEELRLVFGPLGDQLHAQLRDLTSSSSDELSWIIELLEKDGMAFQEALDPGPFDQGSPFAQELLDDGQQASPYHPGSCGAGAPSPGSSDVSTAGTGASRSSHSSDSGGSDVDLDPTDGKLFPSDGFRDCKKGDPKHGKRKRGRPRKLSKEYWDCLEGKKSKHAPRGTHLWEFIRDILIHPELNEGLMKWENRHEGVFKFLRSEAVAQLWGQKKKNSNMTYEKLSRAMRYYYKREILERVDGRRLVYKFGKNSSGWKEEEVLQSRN
The following applies: protein: recombinant; tags: N-terminal GST; dsDNA, one strand shown. The essentials: as §1

Experiment [9] has as its target CRX (Homo sapiens, UniProt O43186 1-299). The note with it: protein: recombinant; tags: N-terminal GST; dsDNA, one strand shown. The essentials: as §1
The target of experiment [10] is ETV1 (Homo sapiens, UniProt P50549 1-477). The note with it: protein: recombinant; tags: N-terminal GST; dsDNA, one strand shown. The gist of the method: as §1
For experiment [11], the target named is T6, ERF (Homo sapiens, UniProt P50548 1-548).
T6 sequence: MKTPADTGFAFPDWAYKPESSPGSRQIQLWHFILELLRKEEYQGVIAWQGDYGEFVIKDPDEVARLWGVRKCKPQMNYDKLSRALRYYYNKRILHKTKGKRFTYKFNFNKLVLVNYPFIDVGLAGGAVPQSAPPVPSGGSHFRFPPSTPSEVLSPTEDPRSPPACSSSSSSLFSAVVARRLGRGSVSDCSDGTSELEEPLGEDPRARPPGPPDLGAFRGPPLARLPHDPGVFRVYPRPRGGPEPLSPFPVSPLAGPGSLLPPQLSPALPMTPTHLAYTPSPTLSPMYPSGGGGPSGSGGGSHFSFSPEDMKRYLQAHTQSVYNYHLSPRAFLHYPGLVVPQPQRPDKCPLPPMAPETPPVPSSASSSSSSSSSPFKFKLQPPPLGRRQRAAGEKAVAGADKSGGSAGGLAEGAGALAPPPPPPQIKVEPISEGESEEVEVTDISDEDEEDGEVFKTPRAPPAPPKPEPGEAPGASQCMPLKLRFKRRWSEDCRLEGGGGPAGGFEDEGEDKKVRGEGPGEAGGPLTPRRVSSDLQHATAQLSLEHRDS
The following applies: protein: recombinant; tags: N-terminal GST; dsDNA, one strand shown. The gist of the method: as §1

Experiment [12] has as its target T7, ETV3L (Homo sapiens, UniProt Q6ZN32 1-361).
T7 sequence: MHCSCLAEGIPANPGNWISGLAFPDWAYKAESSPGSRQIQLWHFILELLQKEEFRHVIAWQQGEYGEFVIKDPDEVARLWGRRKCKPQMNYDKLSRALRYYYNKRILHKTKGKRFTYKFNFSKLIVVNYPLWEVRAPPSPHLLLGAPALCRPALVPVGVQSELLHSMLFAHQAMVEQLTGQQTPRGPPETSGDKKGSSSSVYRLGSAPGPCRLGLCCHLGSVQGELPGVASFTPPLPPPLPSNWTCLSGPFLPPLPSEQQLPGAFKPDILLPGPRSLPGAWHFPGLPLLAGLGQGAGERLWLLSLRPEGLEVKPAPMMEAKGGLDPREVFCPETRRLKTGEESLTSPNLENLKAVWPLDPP
The following applies: protein: recombinant; tags: N-terminal GST; dsDNA, one strand shown. The gist of the method:
as §1

Experiment [13] concerns the target T8, ETS2 (Homo sapiens, UniProt P15036 1-469).
T8 sequence: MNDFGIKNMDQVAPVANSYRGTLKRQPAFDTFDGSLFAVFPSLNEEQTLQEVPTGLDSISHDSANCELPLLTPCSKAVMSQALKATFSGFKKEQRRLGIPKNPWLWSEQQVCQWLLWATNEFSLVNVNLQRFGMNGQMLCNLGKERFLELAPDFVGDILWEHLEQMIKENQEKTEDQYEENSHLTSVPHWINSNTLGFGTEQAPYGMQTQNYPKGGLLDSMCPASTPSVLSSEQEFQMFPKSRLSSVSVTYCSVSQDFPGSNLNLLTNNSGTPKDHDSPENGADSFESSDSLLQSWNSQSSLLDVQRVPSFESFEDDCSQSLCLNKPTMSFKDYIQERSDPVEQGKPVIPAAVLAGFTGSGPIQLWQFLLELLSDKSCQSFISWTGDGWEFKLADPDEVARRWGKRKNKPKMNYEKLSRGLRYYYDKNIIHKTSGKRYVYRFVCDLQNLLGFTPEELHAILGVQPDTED
The note with it: protein: recombinant; tags: N-terminal GST; dsDNA, one strand shown. The essentials:
as §1

Experiment [14] has as its target T9, SPDEF (Homo sapiens, UniProt O95238 1-335).
T9 sequence: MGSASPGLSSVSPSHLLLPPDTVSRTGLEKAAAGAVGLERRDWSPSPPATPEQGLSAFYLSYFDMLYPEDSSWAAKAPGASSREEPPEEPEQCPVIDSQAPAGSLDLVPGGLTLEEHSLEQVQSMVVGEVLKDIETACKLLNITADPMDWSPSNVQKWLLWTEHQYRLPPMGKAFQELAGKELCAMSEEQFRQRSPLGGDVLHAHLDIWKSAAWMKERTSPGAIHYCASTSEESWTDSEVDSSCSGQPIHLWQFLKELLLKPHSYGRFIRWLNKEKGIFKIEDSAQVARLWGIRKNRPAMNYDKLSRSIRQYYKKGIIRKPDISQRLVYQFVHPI
The following applies: protein: recombinant; tags: N-terminal GST; dsDNA, one strand shown. The essentials:
as §1

Experiment [15] deals with T10, ETV7 (Homo sapiens, UniProt Q9Y603 1-341).
T10 sequence: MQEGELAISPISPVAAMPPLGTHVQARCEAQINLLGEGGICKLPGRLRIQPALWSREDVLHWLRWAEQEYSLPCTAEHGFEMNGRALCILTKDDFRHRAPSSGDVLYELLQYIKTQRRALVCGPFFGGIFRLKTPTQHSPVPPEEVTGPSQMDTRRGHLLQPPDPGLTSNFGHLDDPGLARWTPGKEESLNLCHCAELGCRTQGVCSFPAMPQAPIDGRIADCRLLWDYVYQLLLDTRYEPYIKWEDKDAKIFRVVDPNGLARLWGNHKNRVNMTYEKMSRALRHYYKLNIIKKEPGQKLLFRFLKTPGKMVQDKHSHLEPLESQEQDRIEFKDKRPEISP
The note with it: protein: recombinant; tags: N-terminal GST; dsDNA, one strand shown. The essentials: as §1

In experiment [16] the target is T11, ELF5 (Homo sapiens, UniProt Q9UKW6-2 1-255).
T11 sequence: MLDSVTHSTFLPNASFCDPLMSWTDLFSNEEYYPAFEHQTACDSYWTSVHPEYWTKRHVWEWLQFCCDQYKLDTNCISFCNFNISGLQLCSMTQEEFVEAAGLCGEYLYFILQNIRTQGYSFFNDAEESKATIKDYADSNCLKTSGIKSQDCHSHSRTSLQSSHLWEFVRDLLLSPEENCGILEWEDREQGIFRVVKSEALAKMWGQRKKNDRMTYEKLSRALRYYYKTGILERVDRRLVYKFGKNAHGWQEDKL
The note with it: protein: recombinant; tags: N-terminal GST; dsDNA, one strand shown. The essentials:
as §1

For experiment [17], the target named is T12, ETV3 (Homo sapiens, UniProt P41162-2 1-143).
T12 sequence: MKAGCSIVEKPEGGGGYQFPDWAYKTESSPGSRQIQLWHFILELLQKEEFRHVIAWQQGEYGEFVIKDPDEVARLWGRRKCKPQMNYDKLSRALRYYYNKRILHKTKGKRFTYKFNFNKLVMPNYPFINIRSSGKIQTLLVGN
The following applies: protein: recombinant; tags: N-terminal GST; dsDNA, one strand shown. The essentials:
as §1

Experiment [18] concerns the target ETV6 (Homo sapiens, UniProt P41212 1-452). The following applies: protein: recombinant; tags: N-terminal GST; dsDNA, one strand shown. The gist of the method:
as §1

ELF4, sequence (Q99607 whole entry): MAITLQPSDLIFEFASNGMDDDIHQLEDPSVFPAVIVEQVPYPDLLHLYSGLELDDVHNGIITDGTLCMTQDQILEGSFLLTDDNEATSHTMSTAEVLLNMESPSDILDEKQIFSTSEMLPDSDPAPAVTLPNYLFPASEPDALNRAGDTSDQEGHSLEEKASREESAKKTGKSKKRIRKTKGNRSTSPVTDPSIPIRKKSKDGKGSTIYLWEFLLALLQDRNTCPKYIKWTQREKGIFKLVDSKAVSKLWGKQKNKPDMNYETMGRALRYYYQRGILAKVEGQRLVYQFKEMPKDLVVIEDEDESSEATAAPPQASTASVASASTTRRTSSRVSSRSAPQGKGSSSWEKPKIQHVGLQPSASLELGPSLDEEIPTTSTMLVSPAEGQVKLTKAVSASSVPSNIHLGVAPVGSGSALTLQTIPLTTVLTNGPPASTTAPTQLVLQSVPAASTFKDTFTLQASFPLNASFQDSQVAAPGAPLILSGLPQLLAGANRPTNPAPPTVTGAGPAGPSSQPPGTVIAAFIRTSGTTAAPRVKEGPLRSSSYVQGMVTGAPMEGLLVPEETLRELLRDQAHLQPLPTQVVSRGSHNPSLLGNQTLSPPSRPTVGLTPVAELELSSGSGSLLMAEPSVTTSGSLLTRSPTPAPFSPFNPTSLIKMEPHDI
HSF1, sequence (Q00613 whole entry): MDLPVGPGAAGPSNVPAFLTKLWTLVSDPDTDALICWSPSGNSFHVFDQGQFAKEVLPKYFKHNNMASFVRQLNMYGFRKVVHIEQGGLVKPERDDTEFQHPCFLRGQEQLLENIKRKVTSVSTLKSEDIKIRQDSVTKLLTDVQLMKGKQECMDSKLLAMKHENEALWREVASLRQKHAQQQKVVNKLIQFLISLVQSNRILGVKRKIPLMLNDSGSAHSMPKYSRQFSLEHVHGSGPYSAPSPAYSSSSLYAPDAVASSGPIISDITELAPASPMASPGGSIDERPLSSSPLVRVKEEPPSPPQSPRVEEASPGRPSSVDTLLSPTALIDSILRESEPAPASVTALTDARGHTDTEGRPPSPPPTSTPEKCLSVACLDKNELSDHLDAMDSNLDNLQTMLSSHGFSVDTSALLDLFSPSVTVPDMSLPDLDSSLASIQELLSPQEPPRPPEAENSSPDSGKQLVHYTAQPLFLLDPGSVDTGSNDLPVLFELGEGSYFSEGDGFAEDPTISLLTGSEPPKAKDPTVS
ETV6, sequence (P41212 whole entry): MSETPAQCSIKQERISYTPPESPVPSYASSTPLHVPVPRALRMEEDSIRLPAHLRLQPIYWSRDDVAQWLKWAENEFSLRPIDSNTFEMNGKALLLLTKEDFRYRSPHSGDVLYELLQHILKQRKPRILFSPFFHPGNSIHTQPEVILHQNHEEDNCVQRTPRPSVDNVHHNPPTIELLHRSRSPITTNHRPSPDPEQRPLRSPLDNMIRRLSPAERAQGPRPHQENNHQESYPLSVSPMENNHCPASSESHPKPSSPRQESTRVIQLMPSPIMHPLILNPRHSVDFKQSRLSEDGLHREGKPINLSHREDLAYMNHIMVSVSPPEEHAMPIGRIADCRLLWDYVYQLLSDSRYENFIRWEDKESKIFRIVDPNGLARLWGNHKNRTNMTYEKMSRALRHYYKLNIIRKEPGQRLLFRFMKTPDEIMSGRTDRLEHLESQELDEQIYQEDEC
ETV5, sequence (P41161 whole entry): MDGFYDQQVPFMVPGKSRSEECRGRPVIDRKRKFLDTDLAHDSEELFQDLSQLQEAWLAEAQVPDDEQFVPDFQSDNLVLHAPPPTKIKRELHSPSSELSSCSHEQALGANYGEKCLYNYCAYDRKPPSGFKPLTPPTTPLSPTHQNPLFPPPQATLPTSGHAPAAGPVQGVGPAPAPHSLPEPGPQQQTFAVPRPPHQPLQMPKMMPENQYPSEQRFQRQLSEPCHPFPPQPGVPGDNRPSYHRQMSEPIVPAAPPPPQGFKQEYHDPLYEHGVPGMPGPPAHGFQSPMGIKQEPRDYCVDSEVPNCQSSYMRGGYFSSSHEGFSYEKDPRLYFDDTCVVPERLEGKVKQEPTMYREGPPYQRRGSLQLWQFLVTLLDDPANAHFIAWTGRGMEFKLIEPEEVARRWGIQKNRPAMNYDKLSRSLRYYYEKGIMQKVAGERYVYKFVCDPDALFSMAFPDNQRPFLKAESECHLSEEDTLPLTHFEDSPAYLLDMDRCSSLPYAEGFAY
CRX, sequence (O43186 whole entry): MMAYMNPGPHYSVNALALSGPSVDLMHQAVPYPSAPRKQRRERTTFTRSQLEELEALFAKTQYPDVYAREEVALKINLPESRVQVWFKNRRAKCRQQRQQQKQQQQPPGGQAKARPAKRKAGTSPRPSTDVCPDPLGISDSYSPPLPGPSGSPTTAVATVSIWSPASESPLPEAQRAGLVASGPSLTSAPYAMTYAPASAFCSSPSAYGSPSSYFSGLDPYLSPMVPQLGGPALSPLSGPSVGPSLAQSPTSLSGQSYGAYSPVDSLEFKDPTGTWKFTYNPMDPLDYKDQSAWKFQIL
ETV1, sequence (P50549 whole entry): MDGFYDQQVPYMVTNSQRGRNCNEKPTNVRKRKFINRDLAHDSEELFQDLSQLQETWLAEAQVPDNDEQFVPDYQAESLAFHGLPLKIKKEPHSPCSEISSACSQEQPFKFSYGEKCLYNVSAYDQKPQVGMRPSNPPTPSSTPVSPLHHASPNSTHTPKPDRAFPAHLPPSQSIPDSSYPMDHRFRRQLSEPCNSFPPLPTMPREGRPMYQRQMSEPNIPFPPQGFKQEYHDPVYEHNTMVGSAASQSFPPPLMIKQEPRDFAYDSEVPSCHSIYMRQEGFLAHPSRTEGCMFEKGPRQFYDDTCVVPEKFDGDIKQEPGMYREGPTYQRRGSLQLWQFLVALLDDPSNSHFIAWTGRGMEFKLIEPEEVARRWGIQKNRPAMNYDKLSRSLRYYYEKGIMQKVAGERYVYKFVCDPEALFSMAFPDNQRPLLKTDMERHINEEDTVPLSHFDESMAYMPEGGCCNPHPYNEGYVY

With TTCAAA, the binding signal in experiment [1] was 1.25 fold enrichment (6-mer frequency, TF over GST control); in experiment [2], 1.26 fold enrichment (6-mer frequency, TF over GST control); in experiment [3] it was 1.25 fold enrichment (6-mer frequency, TF over GST control); in [4] it was 1.35 fold enrichment (6-mer frequency, TF over GST control); in experiment [5] it was 1.26 fold enrichment (6-mer frequency, TF over GST control); in experiment [6], 1.33 fold enrichment (6-mer frequency, TF over GST control). Also, the binding signal in experiment [7] is 1.34 fold enrichment (6-mer frequency, TF over GST control); in experiment [8], 1.43 fold enrichment (6-mer frequency, TF over GST control); in experiment [9], 1.28 fold enrichment (6-mer frequency, TF over GST control); in experiment [10], 1.32 fold enrichment (6-mer frequency, TF over GST control); in [11] it was 1.26 fold enrichment (6-mer frequency, TF over GST control); in experiment [12] it was 1.27 fold enrichment (6-mer frequency, TF over GST control). The binding signal was 1.25 fold enrichment (6-mer frequency, TF over GST control) in experiment [13]; 1.23 fold enrichment (6-mer frequency, TF over GST control) in [14]; 1.19 fold enrichment (6-mer frequency, TF over GST control) in experiment [15]; 1.21 fold enrichment (6-mer frequency, TF over GST control) in experiment [16]; 1.23 fold enrichment (6-mer frequency, TF over GST control) in experiment [17]; 1.27 fold enrichment (6-mer frequency, TF over GST control) in experiment [18].

For the origin of these results see paper PMC7862700, “An all-to-all approach to the identification of sequence-specific readers for epigenetic DNA modifications on cytosine”.
